This is an account of results in ChEMBL document CHEMBL4513216, “Probing the Open Global Health Chemical Diversity Library for Multistage-Active Starting Points for Next-Generation Antimalarials” (ACS Infect Dis, 2020).

Structures are written as SMILES. Hit rate of the full screen: of about 65,000 compounds, about 2,100 (3.2%) showed an effect of 50% or more. The median lay at about -52%. This excerpt belongs to a sample that is enriched for strong results.

For this assay, the system named is Plasmodium falciparum. Nature of the assay: Screen against P. falciparum Asexual Blood Stage (ABS), at 5uM. In kind it is functional, Dd2. Particulars: tested at 5 uM.
With `CC1CCN(C(=O)C2CCN(c3ccc(Cl)cc3C#N)CC2)CC1`, the INHIBITION is on record as 60.5%. In the case of `CCC[C@@H]1CN(Cc2cc3c(cc2OC)OCCO3)C[C@H]1C(=O)O` it was -28.5%; in that of `O=C(Cc1c[nH]c2ccccc12)N1CCC(Nc2cccnn2)CC1`, -48%; in that of `COc1ccc(CNC(C)c2cccc(Cl)c2)c(OC)c1OC` (stereo unspecified), 43.3%. As for `CNS(=O)(=O)c1cccc(C(C)NCc2ccccc2)c1` (stereo unspecified), the INHIBITION is on record as 59.4%. As to `OC1(CNCc2ccc(F)c(C(F)(F)F)c2)CCSCC1`, the INHIBITION is reported as 56.4%. For the molecule `c1ccc(Oc2ccc(OC34CCCN(CC3)C4)cc2)cc1` (stereo unspecified), the INHIBITION is 40.7%.

On to `CCN1CCCN(C(=O)c2ccc(NC(=O)CC(C)C)c(C)c2)CC1`, for which the INHIBITION is -98.5%. As for `N[C@@H]1CC[C@@H]1NC(=O)c1ccccc1OC(F)(F)C(F)F`, the figure is 42.2%. In the case of `CC(C)CC(C)NC1CCN(c2cccc(-c3cscn3)c2)CC1` (stereo unspecified) it was 51.8%. On to `CC(C)COCCC(=O)NCc1cn2cc(Br)ccc2n1`, for which the INHIBITION is reported as -27.3%.

Take `CCN1CCN(C)C(=O)C12CCN(Cc1cccc(C)c1)CC2`: the INHIBITION came to 41.8%. As for `CCN(CC)Cc1ccc(C(=O)NC2CCc3cc(F)ccc32)o1` (stereo unspecified), the figure is 16.3%. In the case of `O=C(N[C@@H]1CNCCC[C@H]1O)c1ccc(OCc2ccccc2)cc1` it was 63.2%; in that of `c1csc(C(CNCc2cccc3c2OCO3)N2CCOCC2)c1` (stereo unspecified), 40.2%. With `C/C(NC(=O)c1ccco1)=C1/C(=O)C[C@@H]2[C@H]1C2(C)C`, the INHIBITION amounted to -86.3%. In the case of `c1cncc(COc2ccccc2CNC2CCc3ncnn3C2)c1` (stereo unspecified) it was -137%; in that of `COc1ccc(F)c(CN2CCCC3(CCN(C4CCOCC4)C3)C2)c1` (stereo unspecified), 3.41%. As for `Cc1cc(-c2nn(C)c(Cl)c2CN2CC[C@H](CO)[C@@H](O)C2)no1`, the figure is -69.4%; as for `Cc1ccc(CN2CCOCC3(C2)CN(c2ccc(C)s2)C(=O)CO3)o1` (stereo unspecified), -71.8%; as for `CC(C)NC(=O)N1CCc2onc(C(=O)NCCN(C)C)c2C1`, -13.1%. Turning to `Cc1cnn(CCC(=O)N2CCN(C(=O)C(C)C)[C@@H]3CS(=O)(=O)C[C@@H]32)c1`, the INHIBITION is listed as -87.4%. In the case of `COC(=O)c1cc(C(=O)N2CCCCCC2)n(-c2ccccc2)n1`, the INHIBITION is -126%. In the case of `Cc1ccc(C(C)C(=O)N2CCCN(Cc3cscn3)CC2)cc1` (stereo unspecified) it was 57%; in that of `Cc1nc(CNCC2CCCN2c2cccnn2)cs1` (stereo unspecified), -34.2%; in that of `CCN(CC)C(=O)C1CCN(c2ccc(Cl)cc2C#N)CC1`, -147%. As for `N#CCCN(C(=O)CN1CCCC1c1ccsc1)c1ccccc1F` (stereo unspecified), the figure is 69.7%; as for `CNC(=O)Cc1ccccc1NC(=O)N[C@H]1c2ccccc2C[C@H]1O`, -69.7%. As for `COCCN1C[C@@H]2[C@@H](OC)CCN(Cc3ccco3)[C@@H]2C1`, the figure is -1.85%; as for `CN(Cc1ccco1)[C@@H]1CN(Cc2ccc(F)cc2)[C@@H]2CCCO[C@H]12`, 56.5%; as for `Cn1cnc2c1CCN(Cc1csc(-c3ccccc3)n1)C2`, -10.7%.

`N[C@@H]1CC[C@@H](Nc2nccc(CCC(F)(F)F)n2)C1`: the INHIBITION was -4.32%. As for `COc1ccccc1C1(CNc2nnc(C)c(C)c2C#N)CCCC1`, the figure is 58.4%.

Consider `Cc1cc(CN2C[C@@H]3CC[C@H]2CN(C2Cc4ccccc4C2)C3)on1`, for which the INHIBITION is 62.7%. `COc1ccc(S(=O)(=O)N2C[C@H](OC)[C@]3(CCCO3)C2)cc1`: the INHIBITION worked out at -98.4%. In the case of `O=C(NCc1cnn2cccnc12)c1cccc(CC2CCNCC2)c1` it was 66.1%; in that of `COc1c(CNC2CCCc3ccccc32)c(C)nn1C` (stereo unspecified), 3.18%. As for `c1cnnc(N2CCCC2CNCc2nc(-c3ccoc3)no2)c1` (stereo unspecified), the figure is 35.2%. For the molecule `CCCN1CCc2nc(N3CCOCC3)nc(NC(C)C)c2C1`, the INHIBITION stood at -33.6%. As for `CN1CCC2(Cc3ccccc3CN(C(=O)CCN)C2)C1` (stereo unspecified), the figure is -100%; as for `O=C(c1ccoc1)N1CC[C@@H]2O[C@@H](COCc3ccccn3)CC[C@@H]21`, -109%. Take `Cn1cc(CN2CCOC3(CCCN(c4cccc(F)c4)C3)C2)cn1` (stereo unspecified): the INHIBITION is on record as -5.32%.

`CCNC(=O)C1CCN(c2cc(-c3ccccc3)nc3ccnn23)C1` (stereo unspecified): the INHIBITION is -26.4%. As for `CC(=O)N1CC2(CCN(Cc3ccc(Cl)cc3)C2)Cc2ccccc21` (stereo unspecified), the figure is 9.12%; as for `CN1CCCC[C@@H]2[C@H]1[C@@H](c1ccccc1)CCN2C(=O)c1ccccc1`, -15.8%; as for `O=C(NCCc1ccccc1F)NCC(O)c1cccc(F)c1` (stereo unspecified), -156%. In the case of `Fc1ccc(CNCC2OCCc3cn(CC4CC4)nc32)cc1` (stereo unspecified) it was 68.9%. In the case of `CC(=O)N1CCCC1c1cc(N2CCN(CC(C)(C)C)CC2)cc(C)n1` (stereo unspecified) it was -126%; in that of `Cc1ccc(CN2CCS(=O)(=O)C(C)(C)C2)cc1C`, -98.2%; in that of `Cc1cccc(C2(CNC(=O)CO)CCCC2)c1`, -108%. Turning to `CC(C)CN1CCC(NC(=O)c2ccc(F)cc2F)CC1`, the INHIBITION is recorded as -150%.

In the case of `COc1ccc(C(C)Nc2cnn(C)c(=O)c2Cl)cc1OC` (stereo unspecified), the INHIBITION is -40.4%. For `CN(C)c1ncccc1CNC(=O)N1CCCC1CN1CCCC1` (stereo unspecified), the INHIBITION is -122%.

For the molecule `Cc1cc(NC(=O)NCc2ccncc2)ccc1OC(C)C`, the INHIBITION is recorded as -62%.

`CC(=O)N1CCN(c2nc(C(F)(F)F)nc3sc(C)c(C)c23)CC1`: the INHIBITION was -30.4%. In the case of `OC(c1ccccc1)C1CCN(Cc2csc(-c3ncccn3)n2)CC1` (stereo unspecified) it was -49.1%. In the case of `Cc1ccc(NC2CCN(C(=O)c3sccc3C3CC3)CC2)nn1`, the INHIBITION was -28.9%. As for `Cc1ncc(CN(C)CC(O)c2ccc(OC(F)(F)F)cc2)s1` (stereo unspecified), the figure is 64%. In the case of `Cc1ccc(NC2(C(=O)N3CCn4cncc4C3)CCCCC2)cc1C` it was 64.5%; in that of `CCc1cnc(C)nc1NCCN1CCOCC1`, -11.8%. As for `CCn1cnnc1CNC(=O)c1cc(Cl)ccc1F`, the figure is -20.1%; as for `Cc1nc(CN2CCCC(NCc3cccc4ccccc34)C2)no1` (stereo unspecified), 58.3%.

Regarding `OCCC1CN(c2nc(-c3cccnc3)nc3c2CCNCC3)CCO1` (stereo unspecified), the INHIBITION turned out to be -121%. As for `COc1ccc(C[C@H]2CNCC[C@H]2OC)cc1`, the figure is 58%; as for `COCCn1ccnc1CN1CCc2[nH]cnc2C1c1ccccn1` (stereo unspecified), -11.9%.

Regarding `CC(C)C(C(=O)N1CCCN(c2nccs2)CC1)n1cncn1` (stereo unspecified), the INHIBITION is reported as -114%.

Turning to `COc1ccc2cc(CNCc3c(C)nn(C)c3N(C)C)ccc2c1`, the INHIBITION is 18.6%.

On to `CC(=O)N1CC2(CCCN(Cc3ccc(Cl)cc3)C2)Cc2ccccc21` (stereo unspecified), for which the INHIBITION was -0.688%. As for `CN(Cc1ccco1)[C@@H]1CN(Cc2ccncc2)C[C@@H]2CCCO[C@@H]21`, the figure is 9.86%; as for `CC(C)COCC1CN(Cc2ccc3c(c2)OCO3)Cc2ncn(C)c21` (stereo unspecified), 38.7%.

`c1cc(CN2CCCC3(COCCN(Cc4c[nH]nn4)C3)C2)cs1` (stereo unspecified): the INHIBITION is 27.7%. As for `CN1CC2(CCN(c3nc(N)nc4c3CCNC4)CC2)OC1=O`, the figure is -71.4%; as for `CCCc1nccn1-c1cccc(CN2CCCC2)c1`, 53.1%; as for `CC(=O)N1CCCC1c1nnn2cc(-c3ccncc3)ccc12` (stereo unspecified), -69.2%. `N#Cc1ccc(C(=O)N2CCC(c3ncc[nH]3)CC2)cn1`: the INHIBITION is -111%. As for `Cc1nc(Cc2ccccc2)nc2sc(C(=O)O)c(C)c12`, the INHIBITION is -62.8%.

In the case of `O=C(c1cccs1)N1C[C@H]2CCC[C@@]2(COCC2CCOCC2)C1`, the INHIBITION was -18.1%.

For `CN(C)CCO[C@@H]1CC[C@H]2[C@H]1OCCN2C(=O)c1ccnnc1`, the INHIBITION was -24.7%. In the case of `Cc1nc(CN2CCCN(C(=O)c3cccnc3O)CC2)cs1` it was 49.4%. For the molecule `CN1CCNCC(Cc2cnc3ccccc3c2)C1` (stereo unspecified), the INHIBITION is reported as -67.9%.

`O=C(N1CCSCC1)C1(O)Cc2ccccc2C1`: the INHIBITION is -41.2%. In the case of `COC(=O)[C@H]1C[C@@H](O)CCN1S(=O)(=O)c1cc(C)c(Cl)cc1C` it was -190%; in that of `Cc1nc(-c2cc(F)c3c(c2)CC(CN)O3)c[nH]1` (stereo unspecified), 53.7%. In the case of `O=C(Cc1ccccc1)NCCNCc1cccc(O)c1` it was 6.4%; in that of `CC(C)N1CCC(N2CCC(C(=O)N(C)C)CC2)CC1`, -45.6%; in that of `CN(C)C(=O)NCc1ncn2c1CN(Cc1cccs1)CCC2`, -61.4%. As to `COC(=O)NCCC(=O)NC(c1ccc(Cl)cc1)C(F)(F)F` (stereo unspecified), the INHIBITION was found to be 63.6%. As for `CCNc1cc2c(nn1)CCN(C(=O)c1ccnc(-n3ccnc3)c1)C2`, the figure is 43.9%. As for `c1ccc2sc(N3CCC4(CCCN4Cc4ncc[nH]4)CC3)nc2c1`, the figure is 20.4%; as for `OC(CN1CCN(CC2CCCCC2)CC1)c1ccccc1` (stereo unspecified), 3.94%; as for `Cc1n[nH]cc1CNCC1(c2cccc(F)c2)CCOCC1`, 26.9%. As for `CCc1nc2c(s1)C(N(C)C(=O)c1csnn1)CCC2` (stereo unspecified), the figure is -32.3%; as for `CC(Cn1cccn1)NCCCc1nc(-c2cccs2)no1` (stereo unspecified), 67.8%; as for `CCCc1noc(CCCC(=O)N2CCCC2c2cnn(C)c2)n1` (stereo unspecified), -37%. For `CC(NCCCN1CCCC1=O)c1ccc(F)cc1N(C)C` (stereo unspecified), the INHIBITION is listed as -24.45%. In the case of `CC(=O)N1CCO[C@@H]2CN(S(=O)(=O)c3ccccc3F)C[C@@H]2C1`, the INHIBITION was -67.6%. As for `CCc1nnc2n1CC(CNCC1CCCC1)CC2` (stereo unspecified), the figure is -108%; as for `CC(CNC(=O)c1ccc(Cl)cc1F)N1CCN(C)CC1` (stereo unspecified), 64.1%; as for `CN(C)c1cccc(C(=O)N2C[C@@H]3CC[C@H]2CN(C(=O)C2CCC2)C3)c1`, -111%. In the case of `Cn1ccnc1CN1CCC(F)(F)C2(CCN(c3cnccn3)C2)C1` (stereo unspecified) it was -1.72%; in that of `Cc1nc(COC[C@@H]2CCC[C@@]23CN(C)CCO3)cs1`, 15.6%. As for `CCc1cc(N[C@@H]2C[C@@H]3CC[C@H]2C3)n2nccc2n1`, the figure is -125%; as for `CC(C)c1ccc(CNC(C)c2ccc(S(C)(=O)=O)cc2)cc1` (stereo unspecified), 53.6%; as for `CNc1nc(C2CCCN2C(C)=O)nc2c1CN(C1CCCC1)CC2` (stereo unspecified), -71.7%.

Take `O=C(N1CCOCC1)N1CCC2(CC1)CN(c1ccccn1)CCO2`: the INHIBITION was determined as -99.6%. Consider `CNC(=O)c1nc(COc2ccc3c(c2)OCO3)no1`, for which the INHIBITION is given as -139%.
